Assay results taken from PubChem BioAssay.
For some assays here: Potency and affinity values are given separately. Active and inactive are the calls of the source. Where a call stands in place of a potency, no number is given. Unless noted, cut-off not given; nearly all actives show IC50 up to about 0.91 µM.

Each compound was assayed against Protein kinase 7 (PK7), Plasmodium falciparum 3D7 (PF3D7_0213400) (UniProt Q7YTF7) (assay: inhibition of Plasmodium PK7 catalytic activity – biochemical, TCAMS antimalarial set, Kinase-Glo luminescence (AID 1159587; call rule not given here)). Settings: recombinant PfPK7, Kinase-Glo ATP depletion luminescence.
Chain of Protein kinase 7 (PK7), Plasmodium falciparum 3D7 (PF3D7_0213400) (Q7YTF7 1-343): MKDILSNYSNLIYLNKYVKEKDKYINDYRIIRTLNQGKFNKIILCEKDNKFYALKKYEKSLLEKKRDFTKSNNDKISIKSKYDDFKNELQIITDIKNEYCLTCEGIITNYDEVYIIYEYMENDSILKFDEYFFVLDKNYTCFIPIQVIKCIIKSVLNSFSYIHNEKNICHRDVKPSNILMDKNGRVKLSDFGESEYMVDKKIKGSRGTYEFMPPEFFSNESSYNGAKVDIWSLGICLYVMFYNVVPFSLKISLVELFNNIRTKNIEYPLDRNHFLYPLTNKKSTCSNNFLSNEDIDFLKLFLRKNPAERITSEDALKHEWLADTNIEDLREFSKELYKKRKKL
In the case of `CN(c1ccc2c(c1)nc(Nc1ccc(Cl)cc1)n2C)c1ccnc(Nc2ccc(CS(C)(=O)=O)cc2)n1`, the outcome is reported as “inactive”.
`COc1ccc(Nc2nc(C)cc(NCc3ccc(-c4c(C)noc4C)cc3)n2)cc1` was tested, and the outcome was “inactive”.
With `CCCCCCN1CCCN(Cc2ccc(C(=O)Nc3ccc(CCC)cc3)cc2)CC1` the outcome was “inactive”.
For `COc1cc2nc(Nc3ccc(Oc4ccccc4)cc3)nc(Nc3ccc(Oc4ccccc4)cc3)c2cc1OC`, the outcome was “inactive”.
In the case of `CN1CCCC(CN2CCN(Cc3cccc(-c4ccc(-c5nc6ccccc6[nH]5)cc4)c3)CC2)C1` (stereo not given), the outcome is reported as “inactive”.
For `COc1ccc2ncc(F)c(CCN3C[C@H](CNCc4ccc5c(c4)OCCO5)[C@H](O)C3)c2n1`, the outcome was “inactive”.
`COc1ccc(CNC(=O)c2cnc3cc(-c4c(C)noc4C)ccc3c2Nc2ccccc2C(C)(C)C)cc1` was tested, and the outcome was “inactive”.
With `CC(O)C1CCCCN1C(=O)c1cccc(-c2ccc(-c3nc4ccccc4[nH]3)s2)c1` (stereo not given) the outcome was “inactive”.
For `CC(C)(CN1CCCC1)CN(Cc1ccc(-c2ccc(C(F)(F)F)cc2)cc1)C(=O)Cn1c(CCc2cccc(F)c2F)nc(=O)c2ccccc21`, the outcome was “inactive”.
For `CC(CN(C)C)C(=O)Nc1ccc(-c2cccc(-c3nc4ccc(C(F)(F)F)cc4[nH]3)c2)cc1` (stereo not given), the outcome was “inactive”.
In the case of `Cc1[nH]c(C)c(-c2ccc(Oc3ccc(O)cc3)cc2)c(=O)c1Cl`, the outcome is reported as “inactive”.
With `Cc1cccc2[nH]c(-c3ccc(-c4cccc(CNCc5cccc(N)c5)c4)cc3)nc12` the outcome was “inactive”.
With `COc1ccc2nccc(NCC3(O)CCC(NCc4ccc5c(n4)NC(=O)CS5)CC3)c2n1` (stereo not given) the outcome was “inactive”.
For `Cc1cc2cc(-c3ccc(CN)cc3)ccc2nc1N`, the outcome was “inactive”.
In the case of `N#Cc1cccc(CN2CCCN(c3ccc(NC(=O)c4cccs4)cc3)CC2)c1`, the outcome is reported as “inactive”.
For `Cc1[nH]nc2cc(F)c(-c3cc(OC[C@@H](N)Cc4ccccc4)cnc3-c3ccoc3)cc12`, the outcome was “inactive”.
`CC(Oc1c(C2CCN(CCCCNC(=O)c3ccc(-c4ccc(C#N)cc4)cc3)CC2)ccc2c1CCCC2)C(N)=O` (stereo not given) was tested, and the outcome was “inactive”.
With `CCCCOc1ccc(CNCCCCCCNCc2ccc(OCCCC)c3ccccc23)c2ccccc12` the outcome was “inactive”.
`O=C(NC1CCN(Cc2ccccc2)CC1)c1ccc(-c2nc3cc4ccccc4cc3[nH]2)s1` was tested, and the outcome was “inactive”.
For `CC1(C)N=C(N)NC(NOCC=Cc2ccccc2)=N1`, the outcome was “inactive”.
With `CC(NCC(O)Cn1c2ccccc2c2ccccc21)c1ccccc1` (stereo not given) the outcome was “inactive”.
`O=C(Nc1ccc2oc(-c3ccc(Br)cc3)nc2c1)c1ccc([N+](=O)[O-])o1` was tested, and the outcome was “inactive”.
With `CCCCCCN(CCCCCC)CC(O)c1c(OC)ccc2ccccc12` (stereo not given) the outcome was “inactive”.
`COc1ccc(C2CC(=O)C3=C(C2)NC(C)=C(C(=O)OC(C)C)C3c2c(F)cccc2Cl)cc1OC` (stereo not given) was tested, and the outcome was “inactive”.
In the case of `Nc1nc(N)c2cc3ccc(OCc4ccccc4)cc3nc2n1`, the outcome is reported as “inactive”.
In the case of `CN(CCc1ccccn1)c1cccc2c1nc(-c1cccnc1)n2CCNCc1ccccc1`, the outcome is reported as “inactive”.
In the case of `O=C(NCC1CN(Cc2ccc(N3CCCC3)o2)CCCO1)c1ccc2c(c1)OCO2` (stereo not given), the outcome is reported as “inactive”.
In the case of `COc1cc2ncnc(Nc3ccc4nc(Cc5ccccc5)[nH]c4c3)c2cc1OC`, the outcome is reported as “inactive”.
With `O=C(Nc1ccc(S(=O)(=O)N2CCCCCC2)cc1)c1cc(-c2ccccc2O)n[nH]1` the outcome was “inactive”.
In the case of `Cc1cccc2[nH]c(-c3ccc(-c4ccc(NC(=O)Nc5ccc(Cl)c(Cl)c5)cc4)cc3)nc12`, the outcome is reported as “inactive”.
With `O=C(C=Cc1ccc(-c2nc3ccccc3[nH]2)cc1)NC1CCN(Cc2ccccc2)CC1` the outcome was “inactive”.
In the case of `O=C(NCC1CCN(Cc2cccc(C(F)(F)F)c2)C1)c1cc(-c2cccc(C(F)(F)F)c2)cs1` (stereo not given), the outcome is reported as “inactive”.
`O=C(CN1CCCCC1)Nc1ccc(Nc2nccc(NCC(O)c3ccccc3)n2)cc1` (stereo not given) was tested, and the outcome was “inactive”.
In the case of `NC(=O)c1cnc2cc(-c3ccoc3)ccc2c1Nc1ccc(NC(=O)Nc2ccccc2Cl)cc1`, the outcome is reported as “inactive”.
With `Cc1ccc(-n2nc3ccc(NC(=O)c4ccc([N+](=O)[O-])o4)cc3n2)cc1C` the outcome was “inactive”.
`CCCCc1ccc(-c2c(N)nc(N)nc2CC)cc1` was tested, and the outcome was “inactive”.
`CCCCOc1ccc(/C=C/c2ccc(-c3c(C)[nH]c(C)c(Cl)c3=O)s2)cc1` was tested, and the outcome was “inactive”.
`COc1ccc(C(C(=O)NC2CCN(C[C@H](O)c3ccnc4ccc(OC)cc34)CC2)N2CCN(c3ccc(Cl)c(Cl)c3)CC2)cc1` (stereo not given in full) was tested, and the outcome was “inactive”.
For `Nc1nccc2ccc(-c3ccsc3)cc12`, the outcome was “inactive”.
With `Cc1cccc2[nH]c(-c3cccc(-c4cccc(NC(=O)c5cncn5C)c4)c3)nc12` the outcome was “inactive”.

These compounds were tested against Calcium-dependent protein kinase 4 (Plasmodium falciparum (isolate 3D7)) (UniProt Q8IBS5) (assay: PfCDPK4 kinase inhibitors, biochemical, TCAMS library (AID 1159588)). Settings: recombinant PfCDPK4, Kinase-Glo ATP depletion luminescence.
Chain of Calcium-dependent protein kinase 4 (Plasmodium falciparum (isolate 3D7)) (Q8IBS5 whole entry, looked up): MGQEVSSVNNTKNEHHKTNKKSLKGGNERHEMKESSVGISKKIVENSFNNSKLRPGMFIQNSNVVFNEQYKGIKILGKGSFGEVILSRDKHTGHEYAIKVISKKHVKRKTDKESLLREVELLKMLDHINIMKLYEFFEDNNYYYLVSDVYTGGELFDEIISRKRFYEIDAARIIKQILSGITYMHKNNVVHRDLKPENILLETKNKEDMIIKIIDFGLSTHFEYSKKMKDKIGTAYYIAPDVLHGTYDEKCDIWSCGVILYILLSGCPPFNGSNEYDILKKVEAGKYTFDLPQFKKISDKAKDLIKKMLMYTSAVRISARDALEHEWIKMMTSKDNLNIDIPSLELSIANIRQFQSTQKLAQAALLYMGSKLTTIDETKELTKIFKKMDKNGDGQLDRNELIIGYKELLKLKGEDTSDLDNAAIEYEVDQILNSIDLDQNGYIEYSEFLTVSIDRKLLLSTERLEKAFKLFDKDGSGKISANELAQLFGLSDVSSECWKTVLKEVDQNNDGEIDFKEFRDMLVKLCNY
For `CN(c1ccc2c(c1)nc(Nc1ccc(Cl)cc1)n2C)c1ccnc(Nc2ccc(CS(C)(=O)=O)cc2)n1`, the outcome was “inactive”.
With `COc1ccc(Nc2nc(C)cc(NCc3ccc(-c4c(C)noc4C)cc3)n2)cc1` the outcome was “inactive”.
For `CCCCCCN1CCCN(Cc2ccc(C(=O)Nc3ccc(CCC)cc3)cc2)CC1`, the outcome was “inactive”.
`COc1cc2nc(Nc3ccc(Oc4ccccc4)cc3)nc(Nc3ccc(Oc4ccccc4)cc3)c2cc1OC` was tested, and the outcome was “inactive”.
For `CN1CCCC(CN2CCN(Cc3cccc(-c4ccc(-c5nc6ccccc6[nH]5)cc4)c3)CC2)C1` (stereo not given), the outcome was “inactive”.
In the case of `COc1ccc2ncc(F)c(CCN3C[C@H](CNCc4ccc5c(c4)OCCO5)[C@H](O)C3)c2n1`, the outcome is reported as “inactive”.
In the case of `COc1ccc(CNC(=O)c2cnc3cc(-c4c(C)noc4C)ccc3c2Nc2ccccc2C(C)(C)C)cc1`, the outcome is reported as “inactive”.
For `CC(O)C1CCCCN1C(=O)c1cccc(-c2ccc(-c3nc4ccccc4[nH]3)s2)c1` (stereo not given), the outcome was “inactive”.
With `CC(C)(CN1CCCC1)CN(Cc1ccc(-c2ccc(C(F)(F)F)cc2)cc1)C(=O)Cn1c(CCc2cccc(F)c2F)nc(=O)c2ccccc21` the outcome was “inactive”.
For `CC(CN(C)C)C(=O)Nc1ccc(-c2cccc(-c3nc4ccc(C(F)(F)F)cc4[nH]3)c2)cc1` (stereo not given), the outcome was “inactive”.
With `Cc1[nH]c(C)c(-c2ccc(Oc3ccc(O)cc3)cc2)c(=O)c1Cl` the outcome was “inactive”.
In the case of `Cc1cccc2[nH]c(-c3ccc(-c4cccc(CNCc5cccc(N)c5)c4)cc3)nc12`, the outcome is reported as “inactive”.
For `COc1ccc2nccc(NCC3(O)CCC(NCc4ccc5c(n4)NC(=O)CS5)CC3)c2n1` (stereo not given), the outcome was “inactive”.
In the case of `Cc1cc2cc(-c3ccc(CN)cc3)ccc2nc1N`, the outcome is reported as “inactive”.
`N#Cc1cccc(CN2CCCN(c3ccc(NC(=O)c4cccs4)cc3)CC2)c1` was tested, and the outcome was “inactive”.
`Cc1[nH]nc2cc(F)c(-c3cc(OC[C@@H](N)Cc4ccccc4)cnc3-c3ccoc3)cc12` was tested, and the outcome was “inactive”.
For `CC(Oc1c(C2CCN(CCCCNC(=O)c3ccc(-c4ccc(C#N)cc4)cc3)CC2)ccc2c1CCCC2)C(N)=O` (stereo not given), the outcome was “inactive”.
For `CCCCOc1ccc(CNCCCCCCNCc2ccc(OCCCC)c3ccccc23)c2ccccc12`, the outcome was “inactive”.
`O=C(NC1CCN(Cc2ccccc2)CC1)c1ccc(-c2nc3cc4ccccc4cc3[nH]2)s1` was tested, and the outcome was “inactive”.
For `CC1(C)N=C(N)NC(NOCC=Cc2ccccc2)=N1`, the outcome was “inactive”.
In the case of `CC(NCC(O)Cn1c2ccccc2c2ccccc21)c1ccccc1` (stereo not given), the outcome is reported as “inactive”.
With `O=C(Nc1ccc2oc(-c3ccc(Br)cc3)nc2c1)c1ccc([N+](=O)[O-])o1` the outcome was “inactive”.
With `CCCCCCN(CCCCCC)CC(O)c1c(OC)ccc2ccccc12` (stereo not given) the outcome was “inactive”.
For `COc1ccc(C2CC(=O)C3=C(C2)NC(C)=C(C(=O)OC(C)C)C3c2c(F)cccc2Cl)cc1OC` (stereo not given), the outcome was “inactive”.
For `Nc1nc(N)c2cc3ccc(OCc4ccccc4)cc3nc2n1`, the outcome was “inactive”.
`CN(CCc1ccccn1)c1cccc2c1nc(-c1cccnc1)n2CCNCc1ccccc1` was tested, and the outcome was “inactive”.
With `O=C(NCC1CN(Cc2ccc(N3CCCC3)o2)CCCO1)c1ccc2c(c1)OCO2` (stereo not given) the outcome was “inactive”.
In the case of `COc1cc2ncnc(Nc3ccc4nc(Cc5ccccc5)[nH]c4c3)c2cc1OC`, the outcome is reported as “inactive”.
For `O=C(Nc1ccc(S(=O)(=O)N2CCCCCC2)cc1)c1cc(-c2ccccc2O)n[nH]1`, the outcome was “inactive”.
In the case of `Cc1cccc2[nH]c(-c3ccc(-c4ccc(NC(=O)Nc5ccc(Cl)c(Cl)c5)cc4)cc3)nc12`, the outcome is reported as “inactive”.
In the case of `O=C(C=Cc1ccc(-c2nc3ccccc3[nH]2)cc1)NC1CCN(Cc2ccccc2)CC1`, the outcome is reported as “inactive”.
With `O=C(NCC1CCN(Cc2cccc(C(F)(F)F)c2)C1)c1cc(-c2cccc(C(F)(F)F)c2)cs1` (stereo not given) the outcome was “inactive”.
`O=C(CN1CCCCC1)Nc1ccc(Nc2nccc(NCC(O)c3ccccc3)n2)cc1` (stereo not given) was tested, and the outcome was “inactive”.
With `NC(=O)c1cnc2cc(-c3ccoc3)ccc2c1Nc1ccc(NC(=O)Nc2ccccc2Cl)cc1` the outcome was “inactive”.
With `Cc1ccc(-n2nc3ccc(NC(=O)c4ccc([N+](=O)[O-])o4)cc3n2)cc1C` the outcome was “inactive”.
In the case of `CCCCc1ccc(-c2c(N)nc(N)nc2CC)cc1`, the outcome is reported as “inactive”.
For `CCCCOc1ccc(/C=C/c2ccc(-c3c(C)[nH]c(C)c(Cl)c3=O)s2)cc1`, the outcome was “inactive”.
For `COc1ccc(C(C(=O)NC2CCN(C[C@H](O)c3ccnc4ccc(OC)cc34)CC2)N2CCN(c3ccc(Cl)c(Cl)c3)CC2)cc1` (stereo not given in full), the outcome was “inactive”.
In the case of `Nc1nccc2ccc(-c3ccsc3)cc12`, the outcome is reported as “inactive”.
For `Cc1cccc2[nH]c(-c3cccc(-c4cccc(NC(=O)c5cncn5C)c4)c3)nc12`, the outcome was “inactive”.
